PubChem BioAssay AID504660 (National Center for Advancing Translational Sciences (NCATS), 2011)
“And” between values parts separate entries of the source, which are not always exact repeats. Identical values can stand only once. Among all 360,000 compounds or so, about 3,700 (1%) were called active. The list comes from a sample in which actives are over-represented; it also holds similar structures and randomly drawn compounds. Values without a mark were called inactive. Rule as the data show it: active = activation above about 30%; inactive = the rest.

molecular target: D(1A) dopamine receptor (Homo sapiens) (UniProt P21728); assay: Allosteric Agonists of the Human D1 Dopamine Receptor: qHTS; conditions: HEK293 T-REx D1 cells, calcium flux, agonist mode; at 2 µM; hits give high values; also: 0% is about no effect
Sequence (P21728 whole entry, looked up): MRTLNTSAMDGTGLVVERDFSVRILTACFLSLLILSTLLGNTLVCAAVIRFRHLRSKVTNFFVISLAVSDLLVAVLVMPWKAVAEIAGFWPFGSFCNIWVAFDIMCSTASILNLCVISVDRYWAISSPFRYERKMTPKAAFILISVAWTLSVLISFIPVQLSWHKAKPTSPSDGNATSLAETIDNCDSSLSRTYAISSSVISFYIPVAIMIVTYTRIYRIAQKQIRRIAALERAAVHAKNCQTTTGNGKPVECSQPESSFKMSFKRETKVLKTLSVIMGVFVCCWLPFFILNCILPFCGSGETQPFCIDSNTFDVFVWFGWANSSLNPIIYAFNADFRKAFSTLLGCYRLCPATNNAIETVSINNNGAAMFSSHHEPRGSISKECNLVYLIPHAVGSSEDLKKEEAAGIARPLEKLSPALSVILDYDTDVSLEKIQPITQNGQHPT
Summary of the method: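 Inducible HEK293 T-REx D1 cells, force-coupled to calcium signalling, were plated at 4000 cells/well with tetracycline and held overnight at 30 C. After no-wash calcium dye loading, compound-evoked calcium rise over 180 s flagged agonists.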

SMILES	activation
CC(C)c1ccc(S(=O)(=O)Nc2ccc(O)c(Sc3nc4ccccc4s3)c2)cc1	2.29%
CCN(C(=O)Cn1cc(S(=O)(=O)N2CCN(c3ccccc3F)CC2)c2ccccc2c1=O)c1ccc(C)c(C)c1	11.2%
CN(C)c1ccc(NC(=O)CSc2nc(-c3ccco3)cc(C(F)(F)F)n2)cc1	-0.482%
CCN(CC(=O)Nc1c(F)cccc1F)C(=O)c1ccc(S(=O)(=O)N2CCCCC2)cc1	-0.0233%
CCOc1ccc(C(=O)NC2CCN(C(=O)Nc3ccccc3OC)CC2)cc1	0.137%
CCn1c2ccccc2c2cc(CN3CCN(Cc4cccc(Cl)c4)CC3)ccc21	2.19%
COc1cc(/C=C(\C#N)c2nc3c(s2)CC(C)CC3)ccc1O (stereo not drawn)	35.8% (active)
O=C(COC(=O)Cc1ccccc1F)NCCc1ccccc1	2.43%
CCn1c(=O)cc(OCC(=O)Nc2cc(Cl)c(OC)cc2OC)c2ccccc21	0.964%
COc1ccc(-c2nc3nc(C)cc(C)n3c2Nc2c(C)cccc2C)cc1	7.65%
CCOC(=O)CN1C(C(=O)c2ccccc2)=C(OC(=O)C(C)(C)C)c2ccccc2S1(=O)=O	2.02%
Cc1ccc(C(=O)NCCSc2c(C)[nH]c3ccccc23)cc1C	2.99%
CCc1ccccc1NC(=O)c1cc(-c2ccc3c(c2)OCO3)on1	1.41% and 1.39%
CCOc1ccc(-n2c(SCC(=O)NCc3ccccc3)nc3n[nH]c(C)c3c2=N)cc1	1.25%
COc1cc(C(=O)NCc2ccncc2)cc(Br)c1OCc1ccccc1	62.9% (active)
CCc1nnc(SCc2nc(-c3cccc(C)c3)oc2C)c2cc3sc(C)cc3n12	1.16%
CC(C)(CCl)C(=O)Nc1ccc(Sc2ccc(F)cc2)cc1	32.5% (active)
Cc1ccc(C)c(N2CCN(CCCNC(=O)Nc3ccc(Cl)cc3)CC2)c1	65.5% (active)
O=C(Cn1cnc2c(oc3ccccc32)c1=O)Nc1ccc(OC(F)(F)F)cc1	26.6%
COc1ccc(OC)c(NC(=O)CSC2=Nc3ccccc3C3=NC(CC(=O)NCCc4ccccc4)C(=O)N23)c1 (stereo not drawn)	1.84%
CCc1ccc(NC(=O)C2CCCN2S(=O)(=O)c2ccc3nc(-c4ccccc4)[nH]c3c2)cc1 (stereo not drawn)	0.736%

SMILES	activation
O=C(NCCCN1CCCCC1)c1ccc2c(c1)NC(=O)C(N1CCOCC1)S2 (stereo not drawn)	1.92%
COc1cc(C(=O)NCc2ccc(-n3cccc3)cc2)cc(OC)c1OC	4.24%
O=C(NCc1ccc2c(c1)CCN2C(=O)c1ccccc1)Nc1cc(F)ccc1F	2.32%
Fc1cccc(Cl)c1COc1ccc(-c2nnco2)cc1	4.97%
CC(=O)n1c(C=Nc2ccccc2)c(O)c2ccccc21	52.3% (active)
CCc1nc(-c2cc(S(=O)(=O)N3CCN(c4ccc(OC)cc4)CC3)ccc2OC)no1	4.75%
CCc1ccc(NC(=O)Cn2c(=O)n(CCC(=O)NCc3ccc4c(c3)OCO4)c(=O)c3ccccc32)cc1	-0.957%
O=C(CCCCn1c(=O)c2ccccc2n(CC(=O)Nc2cccc(C(F)(F)F)c2)c1=O)NCc1ccc2c(c1)OCO2	4.77%
COc1cccc2c1cc1c(=O)n(CC(=O)N3CCN(c4cccc(Cl)c4)CC3)nc(C)n12	-0.0969%
COc1cc(CN(C(=O)c2ccccc2Br)c2ccccn2)cc(OC)c1OC	-2.08%
O=C(CCCN1CCc2[nH]c3ccc(F)cc3c2C1)c1ccc(F)cc1	56.3% (active)
CCOC(=O)c1ccc(CSc2nnc3cc(C)c4ccccc4n23)cc1	4.34%
CCn1cc(C(=O)NCc2ccccc2)c(=O)c2cc(S(=O)(=O)N3CCCCC3)ccc21	1.41%
CCOc1ccccc1CNC(=O)c1ccc2c(c1)nc1n2CCC(C)C1 (stereo not drawn)	-0.796%
Cc1cc(=O)c2cc(C(=O)Nc3cccc(C)c3C)ccc2[nH]1	-0.195%
O=C(Nc1ccccc1C(F)(F)F)c1cc(-c2ccc(O)cc2)on1	76.6% (active)
O=C(c1ccc(Br)cc1)N(Cc1cccs1)c1ccc(F)cc1	9.82%
CCc1nc2c(cnn2-c2ccc(C)cc2)c(=O)n1-c1ccc(C)cc1	5.84%
O=C(NC(=S)N1CCc2ccccc21)c1ccco1	1.7%
O=Cc1cn(-c2ccccc2)nc1-c1ccccn1	-0.0617%
CCN1CCN(c2ncc3c(n2)CC(c2ccccc2O)CC3=O)CC1 (stereo not drawn)	9.15%

SMILES	activation
c1ccc2c(c1)OCC(CNc1ncnc3nc[nH]c13)O2 (stereo not drawn)	182% (active)
Cc1ccc(NC(=O)c2cn3c4c(ccc(Cl)c4c2=O)OC(C)C3)cc1C (stereo not drawn)	2.01%
CC1(C(=O)NCCc2c[nH]c3ccccc23)C=CC2(CCCCC2)N1C(=O)c1ccccc1 (stereo not drawn)	-1.33%
CSC1=NCCN1C(=O)Cc1cccc2ccccc12	1.65%
c1ccc2c(c1)C(=NC1CCCCC1)NC2=NC1CCCCC1	30.7% (active)
CCOC(=O)c1ccc(NC(=O)C2CC(=O)N(c3ccc(C(C)C)cc3)C2)cc1 (stereo not drawn)	0.0656%
COc1ccc(C(=O)C2CCCN(Cc3cccn3-c3ccccn3)C2)c(C)c1 (stereo not drawn)	34% (active)
CC(=N\NC(=O)c1cc(Br)ccc1O)/C(=N/O)C(=O)Nc1ccccc1	5.39%
CC(C)(c1ccccc1)c1ccc(OCCN2CCCC2)cc1	35.8% (active)
Cc1ccccc1OCc1ccc(-c2nc(C#N)c(N3CCCCC3)o2)o1	1.07%
Cc1cccc(NC(=O)C2CCN(S(=O)(=O)c3c(C)noc3/C=C/c3ccco3)CC2)c1	1.4%
Cc1cc(Br)ccc1NC(=O)Cn1cnc2sc(C)c(S(=O)(=O)N3CCN(C)CC3)c2c1=O	2.4%
Cc1ccccc1NC(=S)NC(=O)Cc1ccc(Cl)cc1	69.1% (active)
Cc1cc(=O)n(CC(=O)Nc2cccc([N+](=O)[O-])c2)c(-n2nc(C)cc2C)n1	-0.478%
CCN(CC)c1ccc2oc(=O)c(C)nc2c1	192% (active)
COc1ccc(-n2c(C)nc3c(cnn3-c3ccc(F)cc3)c2=O)cc1	9.13%
CCCc1cc(=O)n2[nH]c(NCc3ccc(CC)cc3)nc2n1	1.79%
COc1cc(NC(=O)c2cc([N+](=O)[O-])ccc2Br)ccc1NC(=O)c1ccco1	0.47%
CCOC(=O)c1cc2c(=O)n3ccccc3nc2n(Cc2ccco2)c1=NC(=O)c1ccc(F)cc1	-0.478%
CC(C)C(=O)Nc1nc2c(s1)CC(C(C)(C)C)CC2 (stereo not drawn)	1.03%
CCN1C(=O)c2ccccc2Sc2ccc(NC(=O)Cc3ccc(OC)cc3)cc21	8.31%
